Bioassay records (PubChem BioAssay)
An excerpt weighted towards active compounds, which were near 0.5% of everything screened.
E coli growth-1: E. coli growth inhibition. OD600 absorbance (test concentration not listed). AID 1053175. hit rate 0.21% among 330,000. Escherichia coli growth, OD600, 23 h; stronger effect = lower value;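 active = OD600 absorbance below the run mean of sample wells minus 3.6 SD, in any replicate, cut at about 0.56 in these data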
AddAB inh: less growth of phage-infected E. coli with AddAB; hit rate 0.29% among 330,000; E. coli expressing H. pylori AddAB, absorbance growth; AID 435030; inhibition, % at 11.9 µM; in the data active = inhibition above about 12%;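 note: 0% = vehicle wells of infected cells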
phage Ecoli inh: E. coli growth loss with phage present; hit rate 0.26% among 360,000; inhibition, % at 11.9 µM; growth absorbance; in the data active = inhibition above about 11%
Tat transport: blocks Tat-dependent protein export in E. coli; E. coli MC4100 TorA-mCherry Tat export, fluorescence; AID 488895; inhibition, % at 10 µM; hit rate 0.036% among 340,000;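 active = mean replicate inhibition at least 50% and at least half of replicates individually reaching 50%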;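 note: exported cargo escapes ClpAP degradation while cytoplasmic cargo is degraded and loses fluorescence; 0% = median of neutral control wells and 100% = median of NaSCN control wells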
E coli growth-2: bacterial growth inhibition, counter-screen for AddAB inhibitors | AID 449728 | hit rate 0.27% among 330,000 | inhibition, % at 11.9 µM | E. coli V3065 growth, OD600 absorbance, 18 h;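 active = inhibition above the campaign's mean inhibition across all tested compounds plus 3 SD, cut at about 9.9% in these data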;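 note: uninfected addAB+ strain grown without phage in ampicillin broth; 0% = DMSO wells and 100% = ciprofloxacin 0.95 µg/ml wells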
AddAB confirm: confirmation screen: growth loss of phage-infected E. coli expressing H. pylori AddAB | shares compounds with AddAB inh | E. coli V3065 expressing H. pylori AddAB, T4 phage, OD; T4 phage with gene 2 nonsense mutations | inhibition, % at 11.9 µM | hit rate 64% among 880 | AID 488942;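 active = mean inhibition above a set limit taken from the earlier primary screen, cut at about 13% in these data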;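 note: higher means less bacterial growth since AddAB block lets phage replicate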
RecBCD counter: counter-screen: growth loss of RecBCD+ E. coli with mutant T4 phage. AID 488955. inhibition, % at 11.9 µM. hit rate 73% among 880. E. coli V66 + mutant T4 phage, OD growth. shares compounds with AddAB inh;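 active = mean inhibition above the mean of solvent-only control wells plus 3 SD, cut at about 4% in these data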;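 note: optical density read after an 18 h incubation at 37 °C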
bact viab count: counter-screen for AddAB inhibitors: inhibitors of bacterial viability | inhibition, % at 11.9 µM | AID 488956 | shares compounds with AddAB inh | absorbance (AddAB counterscreen) | hit rate 35% among 880; in the data active = inhibition above about 25%
RecBCD conf: confirmation: growth loss of phage-infected RecBCD+ E. coli (RecBCD inhibitor screen); shares compounds with phage Ecoli inh; E. coli V66 + T4 2- phage, growth OD; inhibition, % at 11.9 µM; hit rate 45% among 890;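 active = mean inhibition over triplicates exceeding the hit threshold derived in the original primary screen, cut at about 11% in these data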
Ecoli viability: bacterial viability inhibition counter-screen for RecBCD; shares compounds with phage Ecoli inh; E. coli viability, absorbance (OD) growth; inhibition, % at 11.9 µM; hit rate 29% among 890; AID 651983; in the data active = inhibition above about 20%;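 note: E. coli strain V66 grown with compound alone and no phage infection; 0% = bacteria with DMSO vehicle only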
AddAB phage OD: growth loss of phage-infected AddAB E. coli, RecBCD counter-screen | inhibition, % at 11.9 µM | E. coli expressing H. pylori AddAB + T4 phage, OD growth; gene 2 mutant T4, recBCD-deleted host | AID 651984 | hit rate 45% among 890 | shares compounds with phage Ecoli inh;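 active = mean inhibition above the solvent-only control wells' mean plus 3 SD, cut at about 22% in these data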;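 note: higher means less bacterial growth from phage killing when AddAB is blocked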
Numbers without * were called inactive; x = not tested or not shown.

SMILES | E coli growth-1 | AddAB inh | phage Ecoli inh | Tat transport | E coli growth-2 | AddAB confirm | RecBCD counter | bact viab count | RecBCD conf | Ecoli viability | AddAB phage OD
OC(CNCC1CCCO1)Cn1c2ccccc2c2ccccc21 (stereo unspecified) | 0.73 | 3 | 2 | -5 | -1 | x | x | x | x | x | x
C[C@]12CCC3c4ccc(O)cc4C(=O)CC3C1CCC2O (stereo partly specified) | 0.67 | x | x | x | x | x | x | x | x | x | x
CC1(C)CC(=O)CC(=NNC(=S)NCc2ccccc2)C1 | 0.68 | x | x | x | x | x | x | x | x | x | x
CN(C)CCOc1ccc(-c2c(-c3ccsc3)sc3ccccc23)cc1 | x | -1 | 2 | 9 | -2 | x | x | x | x | x | x
CSc1nc2ccc(Cl)cc2[nH]1 | 0.7 | 1 | 4 | 5 | 2 | x | x | x | x | x | x
CCOC1OC(C(=O)NC2CC2)=CC(C(C)(C)C)C1CCCO (stereo unspecified) | 0.7 | x | x | x | x | x | x | x | x | x | x
CCCS(=O)(=O)c1c(S(=O)(=O)CCC)c2c(C)cccn2c1C(=O)N/N=C/c1cc(O)cc(O)c1 | x | 14* | 10 | -6 | 8 | 4 | 6.0* | 0 | x | x | x
COc1ccc(S(=O)(=O)N2CCC(C(=O)NCCc3ccc(OC)c(OC)c3)CC2)cc1 | x | x | 1 | x | x | x | x | x | x | x | x
COc1ccc(NC(=O)Cn2cc(C(=O)c3ccco3)c3ccccc32)cc1 | 0.64 | 16* | 18* | -4 | 18* | 13* | 13* | 15 | 8 | 12 | 16
CC(=NNC(=O)c1cc(C)nc2ccc(C)cc12)c1ccncc1 | 0.72 | x | x | x | x | x | x | x | x | x | x
Nc1ncnc2c1ncn2[C@H]1CC[C@@H](CO)O1 | 0.36* | 76* | 53* | 14 | 75* | 94* | 48* | 89* | 60* | 55* | 88*
N#C/C(N=Nc1ccccc1O)=N\Nc1ccccc1O | x | 23* | 30* | -3 | 22* | 89* | 27* | 94* | 25* | 25* | 94*
Cc1cc(C)c2c(N=NN3CCCCC3)[nH]nc2n1 | 0.65 | 98* | 14* | -7 | 89* | 91* | 7.7* | 43* | 9 | 10 | 53*
O=C(CCC1CCCC1)NNC(=O)c1cc2ccccc2cc1O | 0.67 | 18* | 16* | -11 | 9 | 14* | 14* | 13 | 8 | 9 | 14
Cc1ccc2nc(-c3ccccc3O)c(Nc3ccc4c(c3)OCCO4)n2c1 | 0.7 | 2 | 5 | 14 | 2 | x | x | x | x | x | x
NC(=O)c1ccsc1NC(=O)c1ccc([N+](=O)[O-])o1 | 0.2* | 96* | 21* | -10 | 88* | 100* | 20* | 68* | 13* | 16 | 101*
CC(=O)Oc1ccc(C=NNC(=O)CCSc2ccccc2)cc1 | 0.69 | x | x | x | x | x | x | x | x | x | x
COc1cc(C=NO)nc(-c2ccccn2)c1 | x | x | 39* | -22 | x | x | x | x | 32* | 41* | 33*
C=CCNC(=S)N1CCN(c2ncc3c(=O)c(C(=O)O)cn(CC)c3n2)CC1 | 0.46* | 20* | 3 | 7 | 11* | 89* | 3 | 26* | x | x | x
CCC(C)NC(=O)c1cn(CC)c2cc(N3CCN(C)CC3)c(F)cc2c1=O (stereo unspecified) | 0.075* | 99* | 94* | x | 95* | 100* | 99* | 100* | 99* | 99* | 100*
Cn1cnc([N+](=O)[O-])c1Sc1ncnc2nc[nH]c12 | 0.7 | 2 | 2 | -2 | 1 | x | x | x | x | x | x
C/C(=N\Nc1ccc2nncn2n1)c1ccccn1 | x | 31* | 32* | x | 27* | 22* | 29* | 19 | 18* | 27* | 21
Oc1ccccc1C(Nc1nccs1)c1ccc2cccnc2c1O (stereo unspecified) | 0.69 | 13* | 12* | 6 | 17* | 9 | 12* | 10 | 8 | 10 | 9
CCN(CC)c1ccc2cc(-c3nc4ccccc4n3C)c(=O)oc2c1 | 0.67 | 0 | 99* | 12 | 0 | x | x | x | 80* | 71* | 93*
C/C(N=Nc1nc2ccccc2s1)=N\Nc1ccccc1O | x | 15* | 33* | -6 | 11* | 32* | 34* | 31* | 24* | 27* | 39*
SMILES | E coli growth-1 | AddAB inh | phage Ecoli inh | Tat transport | E coli growth-2 | AddAB confirm | RecBCD counter | bact viab count | RecBCD conf | Ecoli viability | AddAB phage OD
Cc1cn([C@H]2C=C[C@@H](CO)O2)c(=O)[nH]c1=O | 0.65 | 7 | 22* | 4 | 3 | x | x | x | 16* | 7 | 51*
COC(=O)c1cc(C(=O)c2ccc(Cl)cc2)n2c(=O)c(=CN(C)C)sc12 | 0.67 | x | x | x | x | x | x | x | x | x | x
Cc1ccc(S(=O)(=O)Nc2ccc(S(=O)(=O)Nc3nccs3)cc2)c([N+](=O)[O-])c1 | 0.67 | 16* | 10 | -4 | 9 | 6 | 4.1* | 8 | x | x | x
CC(=O)c1cccc(NC(=O)c2ccc([N+](=O)[O-])o2)c1 | 0.44* | 89* | 16* | 0 | 83* | 101* | 19* | 71* | 10 | 13 | 84*
O=C(NNC(=O)c1ccc([N+](=O)[O-])o1)c1ccccc1 | 0.35* | 68* | 26* | -2 | 86* | 103* | 23* | 70* | 18* | 21* | 102*
COc1cc(NC(=O)CSc2ccc(-c3ccccn3)nn2)cc(OC)c1 | 0.7 | 13* | 13* | 0 | 14* | 10 | 11* | 11 | 6 | 5 | 10
C=CCn1c(Sc2ncc([N+](=O)[O-])s2)n[nH]c1=O | 0.45* | 17* | 9 | 10 | 3 | 99* | 12* | 21 | x | x | x
CC(=NNC(=O)CNC(=O)Cc1ccccc1)c1ccc(Cl)cc1 | 0.71 | x | x | x | x | x | x | x | x | x | x
CN(C)C(=O)C[n+]1ccc(/C=N/O)cc1 | x | 5 | 2 | 2 | 0 | x | x | x | x | x | x
O=C(Nc1ccc(C=Cc2nc3ccccc3o2)cc1)c1cccc(C(F)(F)F)c1 | 0.72 | x | x | x | x | x | x | x | x | x | x
